High-throughput results: PubChem, National Center for Advancing Translational Sciences (NCATS)
The entries come from a sample that favours hits as a whole.
Pf Dd2 growth: Plasmodium falciparum Dd2 growth inhibition; 120,000 compounds, 4.3% hits; Potency, µM (titrated, usually from 28.9 µM), actives largely listed as inhibitors; P. falciparum Dd2 growth, SYBR Green, 72 h; active = well fitted inhibition curve with a large enough effect; note: nearly all actives have a fitted effect of over 65% in size
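Readout: SYBR Green fluorescence, 485 nm excitation, 535 nm emission, after ~16 h lysis at 37C. Before that, Dd2-infected red cells (2.5% hematocrit) grew 72 h with compound, 29 uM top final concentration.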
Each line names hits and unclear results; the compound was inactive in the other large screens.

CN(C)C[C@@H]1CN(C)C[C@H]1NS(=O)(=O)c1ccc2c(c1)CCCC2	Pf Dd2 growth 3.2µM
CCOCc1nc(C2CCCN(C(=O)c3ccc(OC)cc3OC)C2)no1 (stereo not given)	none
COc1ccccc1OCCNC(=O)CCC[C@H]1NC[C@@H]2C[C@H]1CN(Cc1ccccc1)C2	none
Clc1ccccc1C1(c2ccnc(C3CCCC3)n2)CCNCC1	Pf Dd2 growth 4µM
Cc1ccc(NC(=O)c2sc(-n3nc(C)c(Cc4ccc5c(c4)OCO5)c3C)nc2C)cc1Cl	none
CN(Cc1ccccc1)C(=O)C1COC2(CCN(C(=O)CC(C)(C)C)CC2)N1C(=O)c1ccccc1 (stereo not given)	none
O=C(Cc1ccsc1)N1CCC(n2cc(-c3nc(-c4ccccc4)no3)nn2)C1 (stereo not given)	none
CCc1noc([C@@H]2CC(F)(F)CN2C(=O)CCc2c(C)noc2C)n1	none
O=C(COc1ccc(F)cc1)N1CC(Oc2cccc(-c3nc(-c4ccccc4)no3)c2)C1	Pf Dd2 growth 2.2µM
COc1ccc(NC(=O)c2sc3nc(C)c(C(=O)Nc4ccc(Cl)cc4)c(-c4ccc(Br)cc4)c3c2N)cc1	none
O=C1CN(C(=O)Nc2ccccc2Cl)C(c2ccccc2)c2c(sc3c2CCCC3)N1 (stereo not given)	Pf Dd2 growth 10µM
O=C1C(OCC2CC2)C2(CCOCC2)N1C1CCNCC1 (stereo not given)	none
COc1ccc(N2CCN(c3nc(C(=O)NCc4ccccc4C)cs3)CC2)cc1	Pf Dd2 growth 8.9µM
CO[C@@H]1CCOC[C@H]1NS(=O)(=O)c1ccc(S(C)(=O)=O)cc1	none
CNC(=O)[C@@H]1C[C@@H](O)CN1C1CCN(C(=O)c2cccc(C)c2)CC1	none
CN1CCN(c2cc(=O)c3ccnc(-c4cccc(CO)c4)c3o2)CC1	none
O=C(CCc1ccccc1)N1CCC(Cc2nc(-c3ccc(F)cc3)no2)CC1	none
O=C(C1CCN(c2cnn(Cc3ccccc3)c(=O)c2)C1)N1CCc2ccccc2C1 (stereo not given)	none
COc1ccc(OC)c(NC(=O)C2CCCN(S(=O)(=O)c3c(C)nn(C)c3C)C2)c1 (stereo not given)	none
O=C(CC1CCN(S(=O)(=O)c2cccc(F)c2)C1)NCc1ccccc1 (stereo not given)	none
C#CCNC(=O)C[C@@H]1CCN(C(=O)Nc2cccc(C(=O)OCC)c2)C[C@@H]1CC	none
CN(C)C(=O)c1ccc(OC2CCN(C(=O)c3ccc(C(F)(F)F)cc3)CC2)nc1	none
COC[C@@H]1CN(C(=O)CCn2cc(C)cn2)C[C@H]1c1ccncc1	none
CCn1c(-c2ccccc2)nn(CC(=O)NCc2ccc3nonc3c2)c1=O	none
COc1cccc(CN2CCCC3(CCN(C(=O)c4ccccn4)C3)C2=O)c1OC (stereo not given)	none
O=C(c1ccc(C(F)(F)F)cc1)N1CCCC2(CC(c3ccccc3)=NO2)C1 (stereo not given)	none
Cc1cc(C)n(CC(=O)N2CCC(c3nc(CCOc4ccc(F)cc4)no3)C2)n1 (stereo not given)	none
Cn1cnnc1CC1CCN(C(=O)c2cn3cc(Cl)ccc3n2)CC1	none
CN(C)S(=O)(=O)N1CCn2nc(CN3CCCOCC3)cc2C1	none
COCCN1CCCN(C(=O)c2cc(C)cc(C)c2)c2ccccc21	none
CC(C(=O)NCc1cc(F)ccc1F)C1CCOCC1 (stereo not given)	none
O=C(O)c1cccc(C2CCCN(C(=O)CCCn3ccnc3)C2)c1 (stereo not given)	none
COCCCNC(=O)c1[nH]c2cc(OC)ccc2c1Sc1ccc(C)cc1	none
COc1ccc(N(Cc2cccs2)C(=O)COc2cccc(Cl)c2)cc1	none
COc1ccc2c(c1)CN(C(=O)c1ccnc(Cl)c1)CC[C@H]1COC(=O)N21	none
CCOc1ccccc1C(=O)N[C@@H]1CN(C)C[C@H]1CN(C)C	none
Cc1ccc(NC(=O)C2CCCN(S(=O)(=O)c3ccc(F)cc3)C2)cc1 (stereo not given)	none
CCOc1cccc(C(=O)N2CCC(c3nc4ccccc4s3)CC2)c1	none
CC#CCn1cc2c3c(cccc31)[C@H](CC(C)C)N[C@H](C(=O)NCc1ccc(OC)cc1)C2	none
O=C(NCC1(COc2cnccn2)C[C@@H](O)[C@@H](O)C1)C1CCCC1 (stereo not given in full)	none
O=C1CCCCC(CNC(=O)c2cn[nH]c2-c2ccccc2)N1 (stereo not given)	none
CC(=O)NCCC(=O)N1CCCC1C(=O)Nc1cccc(-n2cccn2)c1 (stereo not given)	none
COc1ccc2nc([C@H]3CCN(C(C)C)C3)[nH]c2c1	Pf Dd2 growth 31.6µM
O=C(NC(C(=O)N1CCCC1)C1CCN(C(=O)c2ccc3c(c2)OCO3)CC1)c1ccc(F)cc1 (stereo not given)	none
CCOc1ccc(C(=O)N2CCC(Cc3nc(-c4ccc(F)cc4)no3)CC2)cc1OCC	Pf Dd2 growth 5µM
CCOCCn1cnc(-c2ccccc2)c1-c1ccccc1OCC(N)=O	none
COc1ccc(Cn2c(C3CCN(C(=O)Cc4ccccc4OC)CC3)n[nH]c2=O)cc1	none
Cc1cccc(OC[C@H]2C[C@@H](NCc3nccn3C)[C@H](O)[C@@H]2O)n1	none
Cc1ccc(-c2nc(C(=O)NCc3cc(F)cc(F)c3)no2)cc1	none
O=C(c1ccccc1)N1CCCN(c2cc(-c3ccc(Cl)cc3)[nH]n2)CC1	none
CC1(CNC(=O)c2ccc(Cl)s2)CCOCC1	none
CC1(C(=O)NCCc2ccccc2)CCCCC(=O)N1 (stereo not given)	none
COc1ccc(C(=O)N2CCC(N3CCCC3=O)CC2)cc1	none
Cc1ccc(NC(=O)C(=O)NCC(c2ccc3c(c2)OCO3)N2CCN(c3ccccc3)CC2)cc1 (stereo not given)	none
CCOC(=O)c1c(NC(=O)c2ccc(S(=O)(=O)N(C)C3CCCCC3)cc2)sc2c1CCN(C(C)C)C2	Pf Dd2 growth 11µM
COc1ccc(OC)c(CN2CCc3ncc(C(=O)Nc4ccccc4)n3CC2)c1	none
C=CCn1cc2c3c(cccc31)[C@H](CC(C)C)N[C@H](C(=O)NC1CCC1)C2	Pf Dd2 growth 13µM
CCCCN(C)CCNC(=O)c1cc(-c2cccnc2)nc2ccc(S(=O)(=O)N3CCC(C)CC3)cc12	Pf Dd2 growth 5µM
CCOc1ccc(NC(=O)CSc2cn(CCNC(=O)c3ccccc3F)c3ccccc23)cc1	none
COc1ccccc1Cc1nccc(C2(c3ccccc3Cl)CCNCC2)n1	Pf Dd2 growth 8.9µM
Cc1cn2nc(C(=O)N3CCC(NC(=O)c4ccccc4C)CC3)cc2c(=O)[nH]1	none
O=C(O)C1(Oc2ccc3ncccc3c2)CCN(Cc2ccncc2)CC1	none
Cn1nccc1C(=O)N1CC(COc2ccccc2)C2(C1)CN(c1ccccc1)C2 (stereo not given)	none
C=CCn1cc(CN2CCOC(Cc3cccc(OC)c3)C2)c(C)n1 (stereo not given)	none
CSc1cccc(NC(=O)O[C@@H]2CC[C@]3(C)C(CC[C@@H](O)[C@H]3CC(=O)N3CCC[C@H]3CO)[C@]2(C)CO)c1 (stereo not given in full)	none
CC(C)(C)CC(=O)N[C@H]1C[C@@H](Cc2cc(COc3ccccc3)on2)C1(C)C	none
Cc1ccccc1-c1cc(O)c2c(c1)CN(C(=O)C1CCNCC1)CCO2	none
COc1ccc(C(C)NC(=O)C2CCN(C(=O)c3ncn4c3COC(c3ccccc3)C4)CC2)cc1 (stereo not given)	Pf Dd2 growth 7.9µM
CCOC(=O)c1ccc(NC(=O)C2CCCN(c3ncnc4onc(C)c34)C2)cc1 (stereo not given)	Pf Dd2 growth 7.94µM
COc1ccc([C@@H](NC(=O)CN2CCc3ccccc3C2)C2CC(O)C2)cn1 (stereo not given in full)	none
CCC1CCc2c(sc(NC(=O)C3c4ccccc4Oc4ccccc43)c2C(=O)OC)C1 (stereo not given)	Pf Dd2 growth 13µM
CC(=O)N1CCC(N(CCCOC(C)C)C(=O)Nc2ccc(C)c(C)c2)CC1	none
